PubChem BioAssay AID2685 (National Center for Advancing Translational Sciences (NCATS), 2010)
Among all 320,000 compounds or so, about 2,100 (0.66%) were called active. Roughly 53% stayed inconclusive and do not appear here. The call rests on the fitted dose curve; in most records, active means well fitted inhibition curve with a large enough effect in the signal ratio, with a control signal flat (not every such curve was filed as active); inconclusive means small, poorly fitted or top-dose-only effect, or effect the other way, or a change in a side signal; inactive means flat fitted curve, though single readings scatter; the % refers to the signal ratio. Shown is part of a subset that was picked to be rich in actives. Where a SMILES comes first, the peptide text is derived from it. [ ]: non-standard residue; d: D form. The star is where a group is joined. ξ: configuration not given here. ξF = NC(Cc1ccccc1)C(=O)O; Cbz = O=C(OCc1ccccc1)*

Assay: qHTS Assay for Lipid Storage Modulators in Drosophila S3 Cells;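 on cell number change: cells counted by Cell Tracker Red CMTPX staining in the red channel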
Settings: BODIPY lipid droplet fluorescence, 18-24 h, cells fed with added oleic acid; cell number change: measured here: cell count max response; series mostly up to 46.1 µM
Method in brief: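 Drosophila S3 cells got compounds at several concentrations plus oleic acid (400 uM solution). Laser-scanning cytometry with 488 nm excitation read lipid droplets at 500-530 nm and cells at 575-640 nm. Percent activity was relative to 20 uM Triacsin C.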
Potency means the concentration at half of the fitted maximal effect.

SMILES | Potency | cell number change [%]
COc1ccc(NC(C)=O)cc1S(=O)(=O)NC(Cc1ccccc1)C(=O)O (stereo not drawn) | inactive | -4.53
O=C(NCCc1ccc(Cl)cc1)c1ccc(CS(=O)Cc2ccc(Cl)cc2)o1 (stereo not drawn) | inactive | 
CC1(C)Cc2c(cnn2-c2ccc(F)cc2)C(NC(=O)c2ccoc2)C1 (stereo not drawn) | inactive | 6.57
O=C(NCCN=C1NS(=O)(=O)c2ccccc21)c1ccncc1 | inactive | -9.37
OCCNc1nc(NCc2ccccc2)c2ccccc2n1 | inactive | -3.37
CCOC(=O)C(N)CSC1CC(=O)N(c2ccc(OC)cc2)C1=O (stereo not drawn) | 3.26 µM (active) | -13.3
O=C(CC1Sc2ccccc2NC1=O)NCc1ccccc1 (stereo not drawn) | inactive | 0.893
COc1ccc(C(=O)N2CCCCC2)cc1S(=O)(=O)Nc1cccc(C(=O)O)c1 | inactive | 0.28
CC12CC(c3ccccc3O1)C(C(=O)N1CCOCC1)C(=O)N2 (stereo not drawn) | inactive | -1.42
COc1cccc(NC(=O)CSc2nnc3cc(C)nc(N)n23)c1 | inactive | -13.7
COc1ccc(C)cc1NC(=O)C(=O)NCc1ccncc1 | inactive | 1.5
CCc1ccc2[nH]c3nc(SCC(=O)NCC4CCCO4)nnc3c2c1 (stereo not drawn) | inactive | 8.06
CCCCCC(=O)Nc1cc(S(=O)(=O)N2CCCCC2)ccc1N1CCOCC1 | inactive | -1.56
CN(C)c1nc(NCc2ccccc2)nc(N/N=C/c2ccc(Br)cc2)n1 | inactive | -3.42
Cn1c(=O)c2c(nc(NCc3ccco3)n2CCc2ccccc2)n(C)c1=O | 11.6 µM (active) | -22.9
Cc1cc(C)cc(N2CC(C)(C)C2=O)c1 | inactive | 
O=C(COC(=O)CSc1cc(Cl)ccc1Cl)Nc1ncc(C(F)(F)F)cc1Cl | inactive | 1.5
C=CCn1cccc(C(=O)Nc2ccc(Cl)cc2)c1=O | inactive | 6.52
COc1ccc(CCC(=O)Nc2cccc(S(=O)(=O)N(C)C)c2)cc1OC | inactive | 15.7
COC(=O)CCN(c1ccccc1)S(=O)(=O)c1cc(-c2cc(C)no2)ccc1OC | inactive | 
CCC(=O)Nc1ccc(Oc2ccc3c(c2)C(=O)NC3=O)cc1 | inactive | -7.29
COc1cc(/C=C/C(=O)Nc2ccc3nc4n(c(=O)c3c2)CCCC4)cc(OC)c1OC | inactive | -7.64
O=C(OCCOCCN=C1NS(=O)(=O)c2ccccc21)C1CC(=O)N(c2ccccc2)C1 (stereo not drawn) | 8.2 µM (active) | 

SMILES | Potency | cell number change [%]
COc1ccc(C(=O)N/C(=C\c2cn(C)c3ccccc23)C(=O)N2CCN(C)CC2)cc1 | inactive | 12.5
Cc1ccc(-c2nc(NC(=O)c3nn(C)cc3[N+](=O)[O-])sc2C)cc1 | inactive | 27.2
OCC[n+]1ccc(/C=C/c2c[nH]c3ccccc23)cc1 | inactive | -1.83
Cc1ccccc1S(=O)(=O)Cc1ccc(C(=O)NC2CCCCC2C)o1 (stereo not drawn) | inactive | 
COc1ccc(S(=O)(=O)Nc2ccccc2N2CCOCC2)cc1[N+](=O)[O-] | inactive | 0.857
CCOC(=O)CNC(=O)c1sc(NC(=O)c2ccccc2)nc1C | inactive | -2.79
O=C(OCc1cc(Cl)ccc1OC(F)F)c1cccnc1 | inactive | 13.9
CCN(CC)c1ccc(/C=C2/C(=O)ON=C2C)cc1 | 9.2 µM (active) | -20.6
C=CCn1cccc(C(=O)Nc2ccc(C)cc2)c1=O | inactive | 10.2
O=C(COC(=O)c1ccc(Br)c(S(=O)(=O)N2CCOCC2)c1)NCC1CCCO1 (stereo not drawn) | 0.58 µM (active) | -0.879
COc1ccc(Br)cc1/C=N/n1c(C)nc2ccccc2c1=O | 3.66 µM (active) | -4.17
CN1CCCN(C(=O)c2ccccc2Cl)CC1 | inactive | -6.61
CCSc1nnc([C@@H]2CCCN2C(=O)OC(C)(C)C)o1 | 23.1 µM (active) | 6.53
Nc1nc(-c2ccccc2)c(-c2ccccc2)o1 | inactive | 3.44
CCOC(=O)c1ccccc1NC(=S)N1CCC(C)CC1 | inactive | -4.08
CCC(c1nnnn1Cc1ccco1)N1CCC(C(N)=O)CC1 (stereo not drawn) | 5.8 µM (active) | -7.68
Cc1ccc(S(=O)(=O)Nc2ccc(-n3cnnn3)cc2)c(C)c1 | 0.58 µM (active) | -8.9
CC(=O)c1ccc(CC2SC(N)=NC2=O)cc1 (stereo not drawn) | inactive | -4.99
O=C(CN1C(=O)/C(=C/c2ccc(F)cc2)SC1=S)NC1CCS(=O)(=O)C1 (stereo not drawn) | inactive | -19.3
CC(=O)c1c(C)[nH]c(C(=O)OCCCCN2C(=O)c3ccccc3C2=O)c1C | 0.58 µM (active) | -18.3
CCC(C(=O)NCc1ccco1)N(C(=O)CNS(=O)(=O)c1ccccc1)c1ccc(F)cc1 (stereo not drawn) | inactive | -3.04
CNC(=O)/C(C#N)=C/c1c(N2CCCCCC2)nc2ccccn2c1=O | inactive | 0.926
COc1ccccc1NC(=O)CCNC(=O)c1ccc(C)cc1 | inactive | 

SMILES | Potency | cell number change [%]
COc1ccc([C@H]2CC(=O)C=C(c3ccc(C)c(F)c3)C2)cc1 | inactive | -9.27
COc1ccc2[nH]c(=O)c(CN(CCN(C)C)C(=O)NCc3ccccc3)cc2c1 | inactive | 17.8
CN(C)S(=O)(=O)c1cccc(COC(=O)CCNC(=O)c2ccc([N+](=O)[O-])cc2)c1 | 2.31 µM (active) | 9.78
CC(C)Oc1ccc(C(=O)N2CCN(C(=O)c3ccco3)CC2)cc1 | inactive | 19.8
O=C(CCOc1ccccc1)Nc1ccc(S(=O)(=O)N2CCCC2)cc1 | inactive | -12
O=C1CN(CC(=O)N2CCOCC2)c2ccccc2O1 | inactive | 
C[C@H](C(=O)O)c1cccc(C(=O)c2ccccc2)c1 | inactive | 5.73
COc1ccc(CNC(=O)CN2C(=O)NC(C)(c3ccc(C(C)(C)C)cc3)C2=O)cc1 (stereo not drawn) | inactive | 5.69
O=C(NCCN1CCOCC1)c1cccn2c(=O)c3c4c(sc3nc12)CCCC4 | inactive | -12.5
CCN(Cc1ccncc1)C(=O)CSc1ccc2ccccc2c1 | inactive | 
CS(=O)(=O)N(CC(=O)N1CCCCC1)c1ccc(Cl)c(C(F)(F)F)c1 | inactive | 0.64
C=CCOc1ccc2ccccc2c1CNn1cn[nH]c1=S | inactive | 10.6
OCCN(Cc1ccccc1)Cc1ccccc1F | inactive | -24.2
CCOC(=O)c1ccc(-c2csc(NC(=O)CN3CCC(C)CC3)n2)cc1 | 2.91 µM (active) | 3.78
Cc1cccc(NC(=O)CSc2nnnn2C)n1 | inactive | -5.08
Cn1ccs/c1=N\S(=O)(=O)c1ccc(F)cc1 | inactive | 
C=CCNC(=O)/C(C#N)=C\c1cc(Cl)c(OCC)c(OC)c1 | 14.6 µM (active) | -28.8
CN(CC(=O)NCCN1CCN(Cc2ccccc2)CC1)S(=O)(=O)c1cccc2nsnc12 | inactive | 3.2
Cc1ccc(NS(=O)(=O)c2ccc(NC(=O)C3CCCO3)cc2)cc1 (stereo not drawn) | inactive | -28.7
CC(C)(C)c1cc(S(=O)(=O)CCc2ccncc2)cc(C(C)(C)C)c1F | inactive | -5.56
O=C(c1ccc(S(=O)(=O)NCc2ccco2)cc1)N1CCN(Cc2ccccc2F)CC1 | inactive | -10.8
CCN(C(=O)c1cc2c(=O)n3cccc(C)c3nc2n1CCCOC)C1CCCCC1 | 23.1 µM (active) | 8.25
Nn1c(SCC(=O)NC2CCCCC2)nnc1-c1ccc(Cl)cc1 | inactive | 17.9

SMILES | Potency | cell number change [%]
CC1CCCN(S(=O)(=O)c2ccc(NC(=O)CN3CCCCC3)cc2)C1 (stereo not drawn) | inactive | -3.44
CCN(CC)c1nc(SCC(=O)O)nc(N(CC)CC)n1 | inactive | 
CC(C)(C)Cc1nnc(NS(=O)(=O)c2ccccc2)s1 | inactive | -0.602
CCOC(=O)c1c(NC(=O)Cn2cnc([N+](=O)[O-])n2)sc2c1CCC(C)C2 (stereo not drawn) | inactive | 2.74
CCOC(=O)CNC(=O)C(Cc1ccccc1)NC(=O)OCc1ccccc1 (stereo not drawn) (Cbz-[ξF]-Gly-OEt) | inactive | 
CC1CN(C(=O)CN2C(=O)c3ccccc3C2=O)CC(C)O1 (stereo not drawn) | 23.1 µM (active) | -24.9
O=C(N/N=C/c1ccc2ccccc2c1)c1ccc(COc2ccc3c(c2)CCC3)o1 | inactive | -8.3
COc1cc(C(=O)N2CCN(C3CCCCC3)CC2)cc(OC)c1OC | inactive | 26.9
O=C(CC(=O)NN=C1CCCC1)NCCc1ccccc1 | inactive | 12
CC1CCCC(C)N1C(=O)Cn1cc(/C=C2/C(=O)Nc3ccccc32)c2ccccc21 (stereo not drawn) | 23.1 µM (active) | -83.5
CCc1ccccc1NC(=O)CSc1nnc(Cn2cnc3ccccc32)o1 | inactive | -13.9
COc1ccc(NC(=O)Nc2ccc(CC(=O)O)cc2)cc1 | 0.116 µM (active) | -22.2
CCNC(=S)NNC(=O)c1ccc(=O)n(Cc2ccccc2)c1 | inactive | 8.31
CCOc1ccc(N(CC(=O)NC2CCCCCC2)S(=O)(=O)c2ccccc2)cc1 | inactive | 24.3
O=C(NCc1ccco1)C1(c2ccc(Cl)cc2)CCCC1 | inactive | 17
CCN(CC)S(=O)(=O)c1cccc(-c2nnc(SCC(=O)c3cc(C)n(C4CC4)c3C)o2)c1 | inactive | 13.6
Cn1cnc2cc(OC(=O)c3ccccc3)ccc21 | inactive | 19.2
CCC(Sc1nc2ccccc2o1)C(=O)O (stereo not drawn) | inactive | 11.5
CCOC(=O)C(N)CSC1CC(=O)N(c2ccc(OCC)cc2)C1=O (stereo not drawn) | inactive | 8.77
COc1nc(NCCN2CCOCC2)nc(Nc2ccccc2)n1 | inactive | -13.7
CCN(CC)c1ccc(/C=N/NC(=S)NCc2ccccc2)c(O)c1 | 11.6 µM (active) | -19.6
CCCN(CC(=O)Nc1ccccc1OC)C(=O)Cc1ccccc1F | inactive | 20.6
CC(C)c1cc(C(=O)O)c2cnn(C(C)C)c2n1 | inactive | -20.5
